Growth data for eight compounds are collected here from PubChem BioAssay (NCI).

The panel holds about 83,000 compounds, 20% with a hit somewhere; the sample as a whole holds those more often.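 For each line, cells grew in 96-well plates with the test compound present at a single concentration for 48 hours.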 Unmarked numbers belong to inactive results. Active and inactive are the calls of the source. How the source made its calls: active means growth percent below 10; inactive means the rest.

Some test systems named below: SR leukemia; RPMI-8226 leukemia; OVCAR-8 ovarian; OVCAR-5 ovarian; OVCAR-4 ovarian; SK-OV-3 ovarian; IGROV1 ovarian; OVCAR-3 ovarian; HS 578T breast; NCI/ADR-RES ovarian; T-47D breast; BT-549 breast; MDA-MB-435 melanoma; SW-620 colon; MCF7 breast; HCT-116 colon; HCC-2998 colon; KM12 colon.
Holding throughout (experiment): NCI-60 one-dose screen, 48 h (100 = growth as untreated, 0 = no growth, -100 = all killed)
Holding throughout (details): 10 µM unless noted

In the case of `Nc1ncnc2c1C(c1ccc([N+](=O)[O-])cc1)c1sc3c(F)cccc3c1O2` (centres undefined), the growth in the assay on SR leukemia is 94.3%; in the assay on RPMI-8226 leukemia, 103%; with OVCAR-8 ovarian, 102%; in the assay with OVCAR-5 ovarian it was 85.9%; with OVCAR-4 ovarian, 99.8%; in the assay on SK-OV-3 ovarian, 109%. Further, the growth with IGROV1 ovarian is 85.6%; in the assay on OVCAR-3 ovarian, 110%; with HS 578T breast, 89.2%; in the assay on NCI/ADR-RES ovarian, 101%; in the assay on T-47D breast, 71.7%; in the assay with BT-549 breast, 111%. Further, the growth with MDA-MB-435 melanoma was 101%; in the assay on SW-620 colon, 98.3%; in the assay with MCF7 breast, 21.9%; with HCT-116 colon, 101%; in the assay with HCC-2998 colon, 115%; with KM12 colon, 92.8%.

Regarding `COc1cc2ncnc(Nc3ccc(F)c(Cl)c3)c2cc1OCC(=O)N1CCCCC1`, the growth in the assay on SR leukemia is 74.6%; in the assay on RPMI-8226 leukemia it was 81.9%; in the assay on OVCAR-8 ovarian, 89.2%; with OVCAR-5 ovarian, 67%; in the assay with OVCAR-4 ovarian, 71.7%; in the assay with SK-OV-3 ovarian it was 21.3%. The growth is 42.8% in the assay with IGROV1 ovarian; 73.2% with OVCAR-3 ovarian; 94.4% in the assay on HS 578T breast; 62.1% with NCI/ADR-RES ovarian; 43.6% with T-47D breast; 94.4% with BT-549 breast. In addition, the growth is 95.3% with MDA-MB-435 melanoma; 104% in the assay on SW-620 colon; 82.6% in the assay with MCF7 breast; 79.6% in the assay on HCT-116 colon; 92.7% in the assay with HCC-2998 colon; 95.4% in the assay on KM12 colon.

Turning to `COc1cc(OC)cc(-c2ccc(-c3ccc(C(=N)N)cn3)s2)c1`, the growth is 6.61% (active) in the assay on SR leukemia; -1.98% (active) with RPMI-8226 leukemia; 17.8% in the assay with OVCAR-8 ovarian; 89.8% in the assay on OVCAR-5 ovarian; 28.4% in the assay with OVCAR-4 ovarian; 82.2% with SK-OV-3 ovarian. For the same compound, the growth with IGROV1 ovarian was 78.4%; with OVCAR-3 ovarian, 5.54% (active); in the assay with HS 578T breast, 84.9%; in the assay on NCI/ADR-RES ovarian it was 95.4%; with T-47D breast, 96.7%; with BT-549 breast, 95.1%. Besides, the growth with MDA-MB-435 melanoma is 82.5%; with SW-620 colon, 5.08% (active); in the assay on MCF7 breast it was 13%; with HCT-116 colon, -12.6% (active); in the assay with HCC-2998 colon it was 56.1%; with KM12 colon it was 40.7%.

For `C=C1C(=O)O[C@H]2[C@H]1CC/C(COC(=O)NCc1ccc(Cn3c(=O)sn(CCCI)c3=O)cc1)=C\CC[C@@]1(C)O[C@@H]21`, the growth was 8.4% (active) with SR leukemia; -6.45% (active) in the assay with RPMI-8226 leukemia; 37.7% in the assay on OVCAR-8 ovarian; 71.1% in the assay with OVCAR-5 ovarian; 17.7% with OVCAR-4 ovarian; 101% in the assay on SK-OV-3 ovarian. Besides, the growth is -0.0888% (active) in the assay on IGROV1 ovarian; -33.4% (active) with OVCAR-3 ovarian; 78.4% in the assay on HS 578T breast; 102% in the assay with NCI/ADR-RES ovarian; 8.47% (active) in the assay with T-47D breast; 40.8% in the assay on BT-549 breast. Besides, the growth with MDA-MB-435 melanoma was 17.5%; in the assay with SW-620 colon, -42.9% (active); in the assay on MCF7 breast, 4.45% (active); in the assay on HCT-116 colon it was -52% (active); in the assay on HCC-2998 colon it was 104%; in the assay with KM12 colon, 100%.

`CC1=CC=C(NC(=O)/C=C/c2ccccc2)CC1Nc1nccc(-c2cccnc2)n1` (centres undefined): the growth in the assay with SR leukemia is 15.3%; in the assay on RPMI-8226 leukemia, 17.2%; in the assay with OVCAR-8 ovarian it was 61%; with OVCAR-5 ovarian, 96.8%; in the assay with OVCAR-4 ovarian, 70%; in the assay with SK-OV-3 ovarian it was 57.6%. For the same compound, the growth with IGROV1 ovarian was 54.7%; in the assay on OVCAR-3 ovarian it was 19.9%; in the assay with HS 578T breast, 44.5%; with NCI/ADR-RES ovarian, 47.6%; in the assay on T-47D breast it was 48.1%; with BT-549 breast it was 74.5%. The growth in the assay on MDA-MB-435 melanoma was -48.5% (active); in the assay on SW-620 colon, 27%; in the assay on MCF7 breast, 18%; with HCT-116 colon, 14.5%; with HCC-2998 colon it was 70.5%; in the assay with KM12 colon, 26.4%.

As to `N=C(N)c1ccc(-c2ccc(-c3ccc(Cl)c(Cl)c3)s2)cc1`, the growth in the assay with SR leukemia is 5.08% (active); in the assay on RPMI-8226 leukemia, -15.6% (active); in the assay with OVCAR-8 ovarian, -17% (active); in the assay with OVCAR-5 ovarian, 15.2%; in the assay on OVCAR-4 ovarian it was -16.2% (active); in the assay on SK-OV-3 ovarian it was 94.6%. Further, the growth with IGROV1 ovarian was -49.5% (active); in the assay with OVCAR-3 ovarian, -87.9% (active); in the assay with HS 578T breast it was 94%; with NCI/ADR-RES ovarian, 83.5%; in the assay on T-47D breast it was 62.1%; in the assay with BT-549 breast it was 109%. Besides, the growth in the assay with MDA-MB-435 melanoma was 14.4%; in the assay on SW-620 colon it was -65.1% (active); in the assay on MCF7 breast, -62.4% (active); in the assay on HCT-116 colon it was -46.6% (active); in the assay with HCC-2998 colon, -53.7% (active); in the assay on KM12 colon, -91.4% (active).

For the compound `Nc1nc2ccccc2c2c(=O)c3ccc(Cl)cc3sc12`, the growth in the assay with SR leukemia was 84.4%; in the assay with RPMI-8226 leukemia, 95.7%; in the assay on OVCAR-8 ovarian, 103%; with OVCAR-5 ovarian, 101%; with OVCAR-4 ovarian, 92.1%; with SK-OV-3 ovarian, 98.4%. Also, the growth is 102% in the assay on IGROV1 ovarian; 104% in the assay on OVCAR-3 ovarian; 89.3% in the assay on HS 578T breast; 110% in the assay on NCI/ADR-RES ovarian; 53.9% in the assay on T-47D breast; 94.3% in the assay with BT-549 breast. Also, the growth with MDA-MB-435 melanoma was 101%; with SW-620 colon it was 76%; in the assay with MCF7 breast, 29.9%; with HCT-116 colon, 82.1%; in the assay on HCC-2998 colon it was 114%; with KM12 colon it was 87.5%.

Take `O=C(NNc1ccccc1)C1CCCN1` (centres undefined): the growth in the assay with SR leukemia is 105%; in the assay on RPMI-8226 leukemia it was 78.7%; in the assay on OVCAR-8 ovarian, 86.7%; in the assay on OVCAR-5 ovarian it was 69.7%; in the assay with OVCAR-4 ovarian, 64.5%; with SK-OV-3 ovarian, 80.6%. The growth is 75.1% in the assay with IGROV1 ovarian; 88.8% with OVCAR-3 ovarian; 93% in the assay with HS 578T breast; 84.1% with NCI/ADR-RES ovarian; 55.6% with T-47D breast; 104% in the assay with BT-549 breast. The growth with MDA-MB-435 melanoma was 37.1%; in the assay on SW-620 colon, 68.2%; with MCF7 breast, 76.4%; in the assay on HCT-116 colon it was 78.8%; in the assay on HCC-2998 colon it was 82.2%; in the assay with KM12 colon, 31.9%.
